Assay outcomes deposited in PubChem BioAssay by National Center for Advancing Translational Sciences (NCATS).
The list is not random: actives were taken first. Their share in the collection is about 21%.
Shiga inhibitor: Shiga toxin inhibition; AID 2315; 290,000 compounds, 9.2% hits; Vero cells, Shiga toxin protein synthesis inhibition reporter; inhibition, % at 38.7 µM; in the data active = inhibition mostly above about 28%, no sharp cut-off; inactive = mostly below about 43%
Pf growth 96h: P. falciparum growth inhibition at 96 hour, primary screen for plastid delayed-death inhibitors. 320,000 compounds, 6.9% hits. P. falciparum luciferase reporter growth, 96 h. Potency, µM (series often up to 28.7 µM), hits mostly inhibitors
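Plates of compound plus infected erythrocytes (2% hematocrit, 0.05% parasitemia final) incubate 96 hours, 37 C, 5% CO2. Detection reagent added; reduced luminescence from the parasites' luciferase reporter flags inhibition.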
Cycloheximide cs: affects cycloheximide protein synthesis inhibition readout, counter-screen; cell reporter, cycloheximide protein synthesis inhibition counterscreen; max response, %; 300,000 compounds, 12% hits; AID 2314; in the data active = max response mostly above about 13%, no sharp cut-off; inactive = mostly below about 14%; note: read at 38.3 µM for the half of the compounds with a filed dose
Pf growth 48h: P. falciparum growth inhibition at 48 hours (one generation); P. falciparum luciferase growth in erythrocytes, 48 h; Potency, µM (highest dose often 28.7 µM), actives largely listed as inhibitors; 310,000 compounds, 5.9% hits
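Erythrocytes infected with P. falciparum carrying an integrated firefly luciferase reporter (2% hematocrit, 0.1% parasitemia final) were exposed to compounds in RPMI 1640 with 0.5% Albumax at 37 C, 5% CO2. Growth inhibition was scored as reduced luminescence.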
Hits are given with their value. Unless noted, calls come from the whole dose curve; as a rule, active = well fitted inhibition curve with a large enough effect; inconclusive = small, poorly fitted or top-dose-only effect, or another doubt; inactive = no such curve, though single readings can be large or run the other way.

COc1ccc2occ(C(=O)c3ccccc3)c2c1 was read as Shiga inhibitor 66, Pf growth 96h inactive, Cycloheximide cs 38 and Pf growth 48h inactive.
Screening O=C(Oc1cccc(C(=S)N2CCOCC2)c1)c1cc([N+](=O)[O-])cc([N+](=O)[O-])c1 returned Shiga inhibitor inactive, Pf growth 96h inactive, Cycloheximide cs inactive and Pf growth 48h inactive.
CNc1ccc(Br)cc(C(=O)/C=C/c2ccc(OC)cc2)c1=O was read as Shiga inhibitor active, Pf growth 96h inactive, Cycloheximide cs 20.8 and Pf growth 48h inactive.
For Cc1ccc(OCC(=O)Nc2ccc(S(=O)(=O)N3CCN(C)CC3)cc2)cc1 the results were Shiga inhibitor inactive, Pf growth 96h inconclusive, Cycloheximide cs inactive and Pf growth 48h inconclusive.
For Cc1ccc(CNC(=O)CSc2nnc(CNC(=O)c3ccccc3)o2)cc1 the results were Shiga inhibitor inactive, Pf growth 96h inactive, Cycloheximide cs inactive and Pf growth 48h inactive.
`COc1cccc(/C=C2\N=C(c3cncc(Br)c3)OC2=O)c1` gave Shiga inhibitor inactive, Pf growth 96h inactive, Cycloheximide cs 25 and Pf growth 48h inactive.
O=C(CSc1nnc2ccccn12)N1CCc2ccccc2C1 was read as Shiga inhibitor 136, Pf growth 96h inactive, Cycloheximide cs 29 and Pf growth 48h inactive.
O=C(NNC(=O)c1ccc(-c2ccccc2)cc1)Nc1ccc(F)cc1F was read as Shiga inhibitor inactive, Pf growth 96h inactive, Cycloheximide cs inactive and Pf growth 48h inactive.
Screening CCC(C)N1CCC(Oc2ccc(C(=O)NCc3ccccn3)cc2)CC1 (stereo not drawn) returned Shiga inhibitor inactive, Pf growth 96h 10µM, Cycloheximide cs inactive and Pf growth 48h inactive.
Screening O=C(COc1ccc2c3c(c(=O)oc2c1)CCC3)N[C@@H](Cc1ccccc1)C(=O)O returned Shiga inhibitor inactive, Pf growth 96h inactive, Cycloheximide cs inactive and Pf growth 48h inactive.
`CCOc1cc(N2CCOCC2)c(OCC)cc1NC(=O)c1ccc(C)cc1` gave Shiga inhibitor inactive, Pf growth 96h inactive, Cycloheximide cs inactive and Pf growth 48h inconclusive.
For CC(Sc1nc2c(c(=O)[nH]1)CCCC2)C(=O)Nc1ccccc1C#N (stereo not drawn) the results were Shiga inhibitor inactive, Pf growth 96h inactive, Cycloheximide cs inactive and Pf growth 48h inactive.
`CCC(C)NC(=O)CSc1nnc(-c2cc(OC)c(OC)c(OC)c2)c(-c2cc(OC)c(OC)c(OC)c2)n1` (stereo not drawn) gave Shiga inhibitor inactive, Pf growth 96h inactive, Cycloheximide cs inactive and Pf growth 48h 10µM.
`COc1ccc(C(=O)/C=C/C(=O)N(Cc2ccc(F)cc2)C(C(=O)NC2CCCCC2)c2ccncc2)c(O)c1` (stereo not drawn) gave Shiga inhibitor inactive, Pf growth 96h inactive, Cycloheximide cs inactive and Pf growth 48h 5.2µM.
Screening CCOC(=O)N1CCC(NC(=O)c2ccc(CS(=O)(=O)c3c(Cl)cccc3Cl)o2)CC1 returned Shiga inhibitor inactive, Pf growth 96h inconclusive, Cycloheximide cs inactive and Pf growth 48h inactive.
`COc1ccc(CNc2nc(NCc3ccc(OC)cc3)n(C(=O)c3ccccc3[N+](=O)[O-])n2)cc1` gave Shiga inhibitor 75, Pf growth 96h inconclusive, Cycloheximide cs 26 and Pf growth 48h inconclusive.
Screening Nc1ccc(Nc2ccccc2N)cc1 returned Shiga inhibitor inactive, Pf growth 96h inactive, Cycloheximide cs inactive and Pf growth 48h inconclusive.
Cc1ccc2nc(Nc3nc(C)cc(-c4ccccc4)n3)[nH]c(=O)c2c1 was read as Shiga inhibitor inactive, Pf growth 96h 6.6µM, Cycloheximide cs inactive and Pf growth 48h 3.3µM.
Screening N#CC1(N2CCN(C(=O)c3ccccc3)CC2)CCCCC1 returned Shiga inhibitor inactive, Pf growth 96h inactive, Cycloheximide cs inactive and Pf growth 48h inactive.
`Cc1ccc(C(C(=O)NC(C)(C)C)N(Cc2ccco2)C(=O)Cn2nnc(-c3cccs3)n2)cc1` (stereo not drawn) gave Shiga inhibitor inactive, Pf growth 96h inactive, Cycloheximide cs inactive and Pf growth 48h 9.3µM.
`O=C(Nc1cccc(-c2nc3ncccc3o2)c1)c1sc2ccccc2c1Cl` gave Shiga inhibitor inactive, Pf growth 96h inactive, Cycloheximide cs inactive and Pf growth 48h inactive.
Screening COc1ccc(NCC(=O)N/N=C2\CCCC(C)C2)cc1 (stereo not drawn) returned Shiga inhibitor inactive, Pf growth 96h inactive, Cycloheximide cs inactive and Pf growth 48h inactive.
COc1ccc(/C=N/NC(=O)/C(=C/c2ccccc2)CCO)cc1 was read as Shiga inhibitor inactive, Pf growth 96h inactive, Cycloheximide cs 11.7 and Pf growth 48h inconclusive.
O=C(CC1Sc2ccccc2NC1=O)OCC(=O)N1CCc2ccccc21 (stereo not drawn) was read as Shiga inhibitor 91.6, Pf growth 96h inconclusive, Cycloheximide cs 31.8 and Pf growth 48h inactive.
